Consider two compounds from ChEMBL document CHEMBL2218924, “A broad activity screen in support of a chemogenomic map for kinase signalling research and drug discovery” (Biochem J, 2013).

For assay [1], the target named is Serine/threonine-protein kinase 33 (Homo sapiens) (UniProt Q9BYT3). The settings on record: at 1 µM.
Assay [2] has the same target. The settings on record: at 10 µM.
In assay [3] the target is Serine/threonine-protein kinase PLK2 (Homo sapiens) (UniProt Q9NYY3). The note with it: at 1 µM.
Sequence of Serine/threonine-protein kinase PLK2 (Homo sapiens) (Q9NYY3 whole entry, looked up): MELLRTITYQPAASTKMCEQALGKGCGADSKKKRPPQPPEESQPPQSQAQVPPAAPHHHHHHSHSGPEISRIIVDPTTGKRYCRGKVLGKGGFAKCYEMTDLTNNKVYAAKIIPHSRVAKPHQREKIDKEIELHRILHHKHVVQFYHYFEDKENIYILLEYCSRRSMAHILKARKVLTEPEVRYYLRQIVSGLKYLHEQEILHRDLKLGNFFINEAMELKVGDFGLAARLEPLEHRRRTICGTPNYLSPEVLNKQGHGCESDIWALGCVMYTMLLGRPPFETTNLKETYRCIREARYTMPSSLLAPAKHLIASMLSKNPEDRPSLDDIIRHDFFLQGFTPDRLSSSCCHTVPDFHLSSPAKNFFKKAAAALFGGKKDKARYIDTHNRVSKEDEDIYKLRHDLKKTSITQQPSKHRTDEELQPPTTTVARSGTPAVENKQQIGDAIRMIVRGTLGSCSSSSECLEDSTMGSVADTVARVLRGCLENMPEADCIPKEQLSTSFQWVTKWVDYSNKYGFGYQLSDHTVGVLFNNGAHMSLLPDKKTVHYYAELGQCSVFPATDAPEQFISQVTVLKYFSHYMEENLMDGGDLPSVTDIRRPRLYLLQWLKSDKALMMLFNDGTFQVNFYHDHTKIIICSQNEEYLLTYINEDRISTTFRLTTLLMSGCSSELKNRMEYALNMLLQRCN
Assay [4] shares this target. The settings on record: at 10 µM.
Assay [5] has as its target Tyrosine-protein kinase SYK (Homo sapiens) (UniProt P43405). The settings on record: at 1 µM.
For assay [6] the target is unchanged. The note with it: at 10 µM.
In assay [7] the target is T1, Mitogen-activated protein kinase kinase kinase 7 (Homo sapiens) (UniProt O43318).
T1 sequence (whole entry): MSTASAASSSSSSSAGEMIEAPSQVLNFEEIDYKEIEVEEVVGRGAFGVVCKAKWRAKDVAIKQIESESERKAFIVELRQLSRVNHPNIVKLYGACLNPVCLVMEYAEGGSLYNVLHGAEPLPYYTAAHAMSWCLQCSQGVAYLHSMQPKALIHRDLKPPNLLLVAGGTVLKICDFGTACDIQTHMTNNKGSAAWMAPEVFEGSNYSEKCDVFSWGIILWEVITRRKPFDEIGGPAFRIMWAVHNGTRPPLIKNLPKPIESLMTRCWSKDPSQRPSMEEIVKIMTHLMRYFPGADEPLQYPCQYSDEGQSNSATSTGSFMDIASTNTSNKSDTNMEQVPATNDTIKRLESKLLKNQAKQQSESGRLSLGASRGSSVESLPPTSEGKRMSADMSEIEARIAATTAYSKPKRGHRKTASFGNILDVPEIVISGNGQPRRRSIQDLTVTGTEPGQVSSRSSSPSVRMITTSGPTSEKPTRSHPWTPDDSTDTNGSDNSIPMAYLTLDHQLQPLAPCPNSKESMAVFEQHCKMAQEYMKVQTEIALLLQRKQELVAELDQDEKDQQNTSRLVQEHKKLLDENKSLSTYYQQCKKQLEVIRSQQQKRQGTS
The note with it: at 1 µM.

Assay [8] concerns the target T1, Mitogen-activated protein kinase kinase kinase 7 (Homo sapiens). The note with it: at 10 µM.
The target in assay [9] is T2, Serine/threonine-protein kinase TAO1 (Homo sapiens) (UniProt Q7L7X3).
T2 sequence (whole entry): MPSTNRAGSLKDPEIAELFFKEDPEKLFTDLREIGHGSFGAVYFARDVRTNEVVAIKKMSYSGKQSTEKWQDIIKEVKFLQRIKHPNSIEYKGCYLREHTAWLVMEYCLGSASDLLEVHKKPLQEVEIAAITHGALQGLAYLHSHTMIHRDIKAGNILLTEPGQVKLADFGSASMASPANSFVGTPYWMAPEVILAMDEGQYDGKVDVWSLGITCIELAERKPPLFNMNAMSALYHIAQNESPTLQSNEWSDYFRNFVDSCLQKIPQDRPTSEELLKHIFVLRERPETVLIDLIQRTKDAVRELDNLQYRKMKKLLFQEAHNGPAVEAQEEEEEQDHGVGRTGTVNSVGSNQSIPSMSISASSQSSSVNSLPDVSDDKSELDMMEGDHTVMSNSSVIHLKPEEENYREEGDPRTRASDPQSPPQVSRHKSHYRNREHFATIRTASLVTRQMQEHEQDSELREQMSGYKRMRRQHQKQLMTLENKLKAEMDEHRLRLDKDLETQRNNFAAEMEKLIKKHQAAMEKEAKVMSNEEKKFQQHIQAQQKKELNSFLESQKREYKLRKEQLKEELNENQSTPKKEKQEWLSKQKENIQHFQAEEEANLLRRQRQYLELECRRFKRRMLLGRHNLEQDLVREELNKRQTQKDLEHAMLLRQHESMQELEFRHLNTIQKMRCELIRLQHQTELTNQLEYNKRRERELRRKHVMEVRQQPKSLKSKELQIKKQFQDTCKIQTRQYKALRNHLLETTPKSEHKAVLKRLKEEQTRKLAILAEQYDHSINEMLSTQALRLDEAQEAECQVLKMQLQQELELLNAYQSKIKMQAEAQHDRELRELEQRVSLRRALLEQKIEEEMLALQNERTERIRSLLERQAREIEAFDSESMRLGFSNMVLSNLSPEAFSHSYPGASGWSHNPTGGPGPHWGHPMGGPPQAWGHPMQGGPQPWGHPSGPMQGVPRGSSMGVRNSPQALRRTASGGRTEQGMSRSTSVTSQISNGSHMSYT
The settings on record: at 1 µM.

Assay [10] addresses T2, Serine/threonine-protein kinase TAO1 (Homo sapiens). The settings on record: at 10 µM.
The target of assay [11] is T3, Serine/threonine-protein kinase TAO2 (Homo sapiens) (UniProt Q9UL54).
T3 sequence (whole entry): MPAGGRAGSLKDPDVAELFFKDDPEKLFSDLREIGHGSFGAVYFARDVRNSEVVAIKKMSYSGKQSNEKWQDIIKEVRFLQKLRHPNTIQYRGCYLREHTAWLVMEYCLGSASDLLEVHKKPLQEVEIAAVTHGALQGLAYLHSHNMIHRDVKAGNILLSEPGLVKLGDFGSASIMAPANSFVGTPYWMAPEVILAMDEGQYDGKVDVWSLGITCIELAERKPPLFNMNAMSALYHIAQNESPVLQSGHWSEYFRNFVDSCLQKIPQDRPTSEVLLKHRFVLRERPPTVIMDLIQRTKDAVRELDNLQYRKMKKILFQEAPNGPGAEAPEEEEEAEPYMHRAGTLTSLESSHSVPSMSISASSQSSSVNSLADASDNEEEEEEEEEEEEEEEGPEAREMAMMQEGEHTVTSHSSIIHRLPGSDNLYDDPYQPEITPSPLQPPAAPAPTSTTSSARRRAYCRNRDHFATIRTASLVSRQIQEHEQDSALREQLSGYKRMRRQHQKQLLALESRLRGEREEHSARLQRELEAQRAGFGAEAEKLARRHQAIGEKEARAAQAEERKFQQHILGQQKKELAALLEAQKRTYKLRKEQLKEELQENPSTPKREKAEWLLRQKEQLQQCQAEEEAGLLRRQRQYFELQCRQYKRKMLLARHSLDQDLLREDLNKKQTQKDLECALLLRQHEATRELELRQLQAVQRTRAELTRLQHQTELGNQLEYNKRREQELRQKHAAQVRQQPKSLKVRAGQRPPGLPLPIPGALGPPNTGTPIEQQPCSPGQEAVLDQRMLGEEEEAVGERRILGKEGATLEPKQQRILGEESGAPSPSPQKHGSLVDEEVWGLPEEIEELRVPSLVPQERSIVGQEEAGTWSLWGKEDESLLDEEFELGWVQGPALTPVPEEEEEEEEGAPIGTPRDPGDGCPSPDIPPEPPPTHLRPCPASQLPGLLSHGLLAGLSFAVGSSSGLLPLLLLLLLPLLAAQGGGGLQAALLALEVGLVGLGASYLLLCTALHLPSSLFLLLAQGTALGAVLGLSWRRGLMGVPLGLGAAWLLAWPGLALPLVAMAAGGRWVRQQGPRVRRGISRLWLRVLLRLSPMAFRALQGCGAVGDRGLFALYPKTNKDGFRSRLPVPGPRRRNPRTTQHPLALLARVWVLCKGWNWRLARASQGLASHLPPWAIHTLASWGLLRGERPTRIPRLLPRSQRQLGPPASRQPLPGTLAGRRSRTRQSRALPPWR
The settings on record: at 1 µM.

For assay [12], the target named is T3, Serine/threonine-protein kinase TAO2 (Homo sapiens). The note with it: at 10 µM.
In assay [13] the target is T4, Serine/threonine-protein kinase TAO3 (Homo sapiens) (UniProt Q9H2K8).
T4 sequence (whole entry): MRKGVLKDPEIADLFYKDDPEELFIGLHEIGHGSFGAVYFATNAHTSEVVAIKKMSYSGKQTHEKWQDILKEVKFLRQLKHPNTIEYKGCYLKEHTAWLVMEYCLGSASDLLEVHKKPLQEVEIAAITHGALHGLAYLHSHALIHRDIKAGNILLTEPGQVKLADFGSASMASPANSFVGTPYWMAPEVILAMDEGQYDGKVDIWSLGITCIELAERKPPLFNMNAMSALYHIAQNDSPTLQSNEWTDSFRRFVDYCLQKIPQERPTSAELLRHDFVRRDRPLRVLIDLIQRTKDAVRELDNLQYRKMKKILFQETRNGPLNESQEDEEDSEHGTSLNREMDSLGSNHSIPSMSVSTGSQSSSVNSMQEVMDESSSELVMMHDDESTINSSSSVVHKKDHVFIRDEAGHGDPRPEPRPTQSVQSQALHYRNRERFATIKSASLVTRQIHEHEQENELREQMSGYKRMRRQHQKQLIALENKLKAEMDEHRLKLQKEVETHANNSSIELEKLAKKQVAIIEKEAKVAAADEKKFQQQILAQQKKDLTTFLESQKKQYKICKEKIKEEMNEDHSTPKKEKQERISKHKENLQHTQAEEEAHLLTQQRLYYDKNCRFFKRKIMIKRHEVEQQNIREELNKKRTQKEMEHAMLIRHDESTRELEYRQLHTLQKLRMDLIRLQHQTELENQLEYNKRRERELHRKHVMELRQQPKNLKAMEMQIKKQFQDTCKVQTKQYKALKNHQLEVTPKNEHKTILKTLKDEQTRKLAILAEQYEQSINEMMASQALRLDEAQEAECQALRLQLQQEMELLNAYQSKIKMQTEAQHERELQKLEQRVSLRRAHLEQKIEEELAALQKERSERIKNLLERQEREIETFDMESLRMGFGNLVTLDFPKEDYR
The settings on record: at 1 µM.

Assay [14] has as its target T4, Serine/threonine-protein kinase TAO3 (Homo sapiens). The settings on record: at 10 µM.
Assay [15] concerns the target T5, Serine/threonine-protein kinase TBK1 (Homo sapiens) (UniProt Q9UHD2).
T5 sequence (whole entry): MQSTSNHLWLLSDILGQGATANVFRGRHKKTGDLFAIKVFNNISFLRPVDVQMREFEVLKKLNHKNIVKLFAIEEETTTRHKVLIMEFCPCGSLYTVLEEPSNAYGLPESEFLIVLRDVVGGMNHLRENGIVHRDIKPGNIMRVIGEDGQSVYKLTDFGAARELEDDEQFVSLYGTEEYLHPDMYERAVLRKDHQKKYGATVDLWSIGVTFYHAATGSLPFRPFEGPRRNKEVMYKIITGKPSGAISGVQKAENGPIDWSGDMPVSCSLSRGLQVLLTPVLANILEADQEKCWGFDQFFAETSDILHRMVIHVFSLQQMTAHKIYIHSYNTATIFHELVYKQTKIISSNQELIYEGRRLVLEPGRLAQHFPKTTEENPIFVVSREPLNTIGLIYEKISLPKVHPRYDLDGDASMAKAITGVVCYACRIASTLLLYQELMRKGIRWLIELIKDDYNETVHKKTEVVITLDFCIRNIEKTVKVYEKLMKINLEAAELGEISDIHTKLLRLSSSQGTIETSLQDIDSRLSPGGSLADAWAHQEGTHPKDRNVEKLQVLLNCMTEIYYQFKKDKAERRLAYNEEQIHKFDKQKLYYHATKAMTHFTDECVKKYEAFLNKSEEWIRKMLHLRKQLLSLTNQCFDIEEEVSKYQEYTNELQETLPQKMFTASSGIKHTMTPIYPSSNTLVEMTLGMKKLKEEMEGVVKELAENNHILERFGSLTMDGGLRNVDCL
The note with it: at 1 µM.

The target in assay [16] is T5, Serine/threonine-protein kinase TBK1 (Homo sapiens). The settings on record: at 10 µM.
For assay [17], the target named is T6, TGF-beta receptor type-1 (Homo sapiens) (UniProt P36897).
T6 sequence (whole entry): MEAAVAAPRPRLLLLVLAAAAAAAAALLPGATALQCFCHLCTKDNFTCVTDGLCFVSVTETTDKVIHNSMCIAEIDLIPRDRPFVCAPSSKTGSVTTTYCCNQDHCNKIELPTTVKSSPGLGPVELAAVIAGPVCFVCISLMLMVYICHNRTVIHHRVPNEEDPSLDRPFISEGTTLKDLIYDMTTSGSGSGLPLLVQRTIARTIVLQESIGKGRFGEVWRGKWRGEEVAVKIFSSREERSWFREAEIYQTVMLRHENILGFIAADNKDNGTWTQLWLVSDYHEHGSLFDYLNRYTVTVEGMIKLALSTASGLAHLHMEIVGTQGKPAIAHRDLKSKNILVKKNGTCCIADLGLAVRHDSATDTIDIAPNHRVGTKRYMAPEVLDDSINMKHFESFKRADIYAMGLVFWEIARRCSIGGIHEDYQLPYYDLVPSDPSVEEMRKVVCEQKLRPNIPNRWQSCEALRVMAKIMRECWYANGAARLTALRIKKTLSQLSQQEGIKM
The settings on record: at 1 µM.

For assay [18], the target named is T6, TGF-beta receptor type-1 (Homo sapiens). The settings on record: at 10 µM.
Assay [19] addresses Insulin-like growth factor 1 receptor (Homo sapiens) (UniProt P08069). The settings on record: at 1 µM.
For assay [20] the target is unchanged. The settings on record: at 10 µM.

The structures appear in SMILES notation.

Sequence of Insulin-like growth factor 1 receptor (Homo sapiens) (P08069 31-736 limits assumed): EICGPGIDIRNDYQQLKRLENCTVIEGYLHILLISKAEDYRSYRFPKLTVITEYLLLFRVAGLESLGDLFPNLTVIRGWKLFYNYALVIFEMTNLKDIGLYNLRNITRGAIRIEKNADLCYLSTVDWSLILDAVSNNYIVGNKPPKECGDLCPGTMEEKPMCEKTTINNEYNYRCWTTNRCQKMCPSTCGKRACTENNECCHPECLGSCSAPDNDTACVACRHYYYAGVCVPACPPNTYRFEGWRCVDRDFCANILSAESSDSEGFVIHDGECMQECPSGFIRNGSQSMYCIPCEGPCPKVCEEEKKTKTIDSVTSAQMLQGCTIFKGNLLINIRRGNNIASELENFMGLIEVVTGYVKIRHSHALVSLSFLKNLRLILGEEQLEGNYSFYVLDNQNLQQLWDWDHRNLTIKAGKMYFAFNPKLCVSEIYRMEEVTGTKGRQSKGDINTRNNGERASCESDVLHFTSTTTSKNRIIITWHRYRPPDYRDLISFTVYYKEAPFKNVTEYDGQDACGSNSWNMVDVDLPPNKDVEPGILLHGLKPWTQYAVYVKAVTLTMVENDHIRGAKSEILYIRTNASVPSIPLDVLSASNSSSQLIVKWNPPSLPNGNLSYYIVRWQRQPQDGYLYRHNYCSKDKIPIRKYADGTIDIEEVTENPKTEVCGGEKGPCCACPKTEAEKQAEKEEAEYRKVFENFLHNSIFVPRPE
Sequence of Insulin-like growth factor 1 receptor (Homo sapiens) (P08069 741-1367 limits assumed): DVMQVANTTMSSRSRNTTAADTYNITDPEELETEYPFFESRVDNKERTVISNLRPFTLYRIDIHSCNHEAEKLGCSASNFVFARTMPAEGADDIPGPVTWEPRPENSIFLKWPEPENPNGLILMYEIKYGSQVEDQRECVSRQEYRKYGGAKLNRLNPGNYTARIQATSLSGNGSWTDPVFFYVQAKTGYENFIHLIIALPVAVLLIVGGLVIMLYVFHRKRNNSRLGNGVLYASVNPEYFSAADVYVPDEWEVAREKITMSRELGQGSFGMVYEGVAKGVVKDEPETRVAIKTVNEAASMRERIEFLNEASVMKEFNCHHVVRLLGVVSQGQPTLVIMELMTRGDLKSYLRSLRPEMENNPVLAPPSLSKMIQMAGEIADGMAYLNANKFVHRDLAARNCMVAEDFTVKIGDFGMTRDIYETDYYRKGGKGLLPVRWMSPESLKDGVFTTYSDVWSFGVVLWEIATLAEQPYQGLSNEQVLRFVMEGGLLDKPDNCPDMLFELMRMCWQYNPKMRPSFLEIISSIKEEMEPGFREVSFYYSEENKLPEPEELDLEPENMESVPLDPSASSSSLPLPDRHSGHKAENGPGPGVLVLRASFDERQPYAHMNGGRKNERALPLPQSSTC
Sequence of Serine/threonine-protein kinase 33 (Homo sapiens) (Q9BYT3 whole entry, looked up): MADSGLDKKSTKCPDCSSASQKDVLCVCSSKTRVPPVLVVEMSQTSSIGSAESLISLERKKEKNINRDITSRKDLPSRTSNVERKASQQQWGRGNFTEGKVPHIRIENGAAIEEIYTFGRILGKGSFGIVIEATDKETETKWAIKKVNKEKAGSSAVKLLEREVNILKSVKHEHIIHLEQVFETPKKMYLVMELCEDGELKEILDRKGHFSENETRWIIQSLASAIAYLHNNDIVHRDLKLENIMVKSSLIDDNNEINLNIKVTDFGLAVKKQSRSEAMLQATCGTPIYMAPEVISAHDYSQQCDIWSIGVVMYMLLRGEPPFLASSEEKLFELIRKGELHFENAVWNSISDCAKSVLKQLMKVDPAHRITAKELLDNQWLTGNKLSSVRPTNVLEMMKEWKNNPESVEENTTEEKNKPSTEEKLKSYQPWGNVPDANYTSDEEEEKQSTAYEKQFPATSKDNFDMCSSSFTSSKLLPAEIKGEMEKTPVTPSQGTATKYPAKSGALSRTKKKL

Regarding `O=C1Nc2ccc3ncsc3c2/C1=C/c1c[nH]cn1`, the residual activity in assay [1] was 62%; in [2] it was 25%; in assay [3], 49%; in assay [4] it was 17%; in assay [5], 101%; in assay [6], 53%. For the same compound, the residual activity in assay [7] was 16%; in assay [8], 1%; in assay [9], 11%; in [10], 0%; in assay [11], 33%; in assay [12], 10%. Moreover, the residual activity in assay [13] was 17%; in assay [14], 6%; in [15], 7%; in [16], 0%; in assay [17], 68%; in assay [18], 38%. Moreover, the residual activity worked out at 94% in assay [19] and 60% in assay [20].

`C[S+]([O-])c1ccc(-c2nc(-c3ccc(F)cc3)c(-c3ccncc3)[nH]2)cc1` (stereo not given): the residual activity is 106% in [1]; 109% in [2]; 116% in [3]; 103% in assay [4]; 112% in assay [5]; 101% in assay [6]. Also, the residual activity in assay [7] came to 106%; in [8] it was 101%; in assay [9], 100%; in assay [10], 77%; in assay [11], 111%; in assay [12], 79%. The residual activity was determined as 108% in [13]; 79% in [14]; 124% in assay [15]; 111% in assay [16]; 130% in [17]; 77% in assay [18]. The figures for the residual activity in assay [19] and in [20] were 117% and 122%, respectively.
